Results on 91 compounds are retold here after PubChem BioAssay AID624354 (Sanford-Burnham Center for Chemical Genomics, 2012).

Molecules are shown by their SMILES. “And” between values parts separate entries of the source, which are not always exact repeats. Equal entries are not always repeated. About 3,800 (1.1%) of roughly 360,000 compounds were called active. This is one part of a sample in which actives are shown more often than they occur.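 Rule for the calls: active = compounds causing at least 50% loss of cell viability in the single-dose screen, relative to plate controls; inactive = the rest.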 The source holds several records for some structures; these can differ, active in one and inactive in another.

A short description of this assay: viability loss with TRAIL in NB7+C8 cells, primary screen, TRAIL sensitizer project, cell-based, ATPlite luminescence (AID 624354). Conditions: at 10 µM, stronger effect = higher value. (ATP-based viability assays read luminescence as a measure of living cells.)
On to `Cc1ccc(NC(=O)c2ccc(Oc3ncccn3)cc2)cc1`, for which the inhibition (viability loss, TRAIL sensitization) was 1.61% (inactive). Under `COc1ccc(OC)c(NC(=O)CSc2nc(N)c(-c3ccccc3)c(=O)[nH]2)c1` stands -16.4% (inactive); under `CN1C(=O)[C@H]2[C@@H](/C=C/c3ccccc3)N3C(=O)CN(Cc4ccc(-c5ccccc5)cc4)C(=O)[C@@]3(C)[C@H]2C1=O`, 7.89% (inactive). Under `O=C(CCc1ccccc1)NCCc1cccs1` stands -4.77% (inactive); under `Cc1nc2ccc(N)nc2nc1C`, 6.29% (inactive). For `C=CCn1c(C)cc(C(=O)CN2C(=O)c3ccccc3C2=O)c1C` the value was 52% (active); for `CCOc1ccc(-c2ccc(SCC(=O)N3CCOCC3)nn2)cc1`, 50.6% (active); for `CC(C)(C)Oc1ccccc1Nc1nc(NCCO)nc(N2CCCC2)n1`, -17.8% (inactive). For the compound `C=CCCC(=O)N1C[C@H]2CON(C)[C@H]2C[C@H]1c1cccc(Nc2ccccc2)c1`, the inhibition (viability loss, TRAIL sensitization) is -0.674% (inactive). For `COc1ccc(-c2cn3ccsc3n2)cc1` the value was 54.1% (active); for `Cn1c(N)c(C(=O)COC(=O)/C=C/c2ccc(OC(F)F)cc2)c(=O)n(C)c1=O`, -6.75% (inactive). For `CC1(C)CC(N2CCN(C(c3ccccc3)c3ccccc3)CC2)=CC(=[N+]2CCCCC2)C1` the value was 53.6% (active); for `CCOc1ccc(Br)cc1S(=O)(=O)Nc1ccc(C(=O)OC(C)C(=O)N(C)c2ccccc2)cc1` (stereo unspecified), 9.56% (inactive). For `CN(C)C1=NC[C@H](Cc2ccccc2)N1CCc1ccc(F)cc1` the value was 6.59% (inactive); for `FC(F)(F)c1ccc2nnc(-c3c(Cl)cccc3Cl)n2c1`, 24.4% (inactive). In the case of `COc1cccc(-c2cc3nc(NCCOc4ccccc4Cl)n(C)c(=O)c3s2)c1`, the inhibition (viability loss, TRAIL sensitization) was -1.03% (inactive). For `COC(C(=O)Nc1ccc(S(=O)(=O)Nc2ccc(C)c(C)c2)cc1)c1ccccc1` (stereo unspecified) the value was 5.37% (inactive); for `CC(=O)Nc1ccc(C(=O)N(C2=NC(C)CS2)c2ccc(Cl)cc2)cc1` (stereo unspecified), 0.911% (inactive); for `Cc1ccc(-c2ccc(CN3C(C(C)C)C(=O)N(Cc4cn(CCC5OCCO5)nn4)CCS3(=O)=O)cc2)cc1` (stereo unspecified), -2.12% (inactive). Under `CCCNC(=O)C1(C)CCN1C(=O)Cc1ccc(-c2ccccc2)cc1` (stereo unspecified) stands 5.54% (inactive); under `CNC(=S)N1N=C(c2ccccc2)CC1c1ccc(Br)cc1` (stereo unspecified), 79.2% (active). Under `COC(=O)c1ccc(C2C3=C(Nc4nnnn42)c2ccccc2OC3)cc1` (stereo unspecified) stands -2.52% (inactive).

Consider `CC(=O)Nc1cccc(C(=O)OCC(=O)NCc2cc(C)c(O)c(C)c2)c1`, for which the inhibition (viability loss, TRAIL sensitization) was -2.97% (inactive). For `CCN1CCC2(CCN(Cc3cn[nH]c3-c3ccc(OC)c(F)c3)C2)C1` (stereo unspecified) the value was -3.56% (inactive). Under `COc1ccc(CCNc2cc(N3CCN(C(=O)c4ccccc4OC)CC3)ccc2[N+](=O)[O-])cc1OC` stands 39.3% (inactive); under `O=C(Nc1cccc(C(F)(F)F)c1)c1ccc(N2CCNCC2)c([N+](=O)[O-])c1`, 35.7% (inactive); under `Cc1ccccc1OCC(=O)NCC(=O)OCC(=O)c1ccc2ccccc2c1`, -20.2% (inactive).

With `CCCCc1nc(NCc2ccccc2)c(C#N)c2c1CCCC2`, the inhibition (viability loss, TRAIL sensitization) was 4.11% (inactive). For `COc1ccc(OC)c(/C=C/C(=O)c2ccc3c(c2)OCO3)c1` the value was 12.1% (inactive). Turning to `CCCOc1ccc(Cc2c(Cl)nc(SC)nc2NC)cc1`, the inhibition (viability loss, TRAIL sensitization) was 31.2% (inactive). As to `O=[N+]([O-])c1cccc(C=NN=Cc2ccccc2O)c1`, the inhibition (viability loss, TRAIL sensitization) is 11% (inactive). Under `CC(=O)N1Cc2cc(C(=O)NCc3cccc(F)c3)nc(-c3cccc(C4=CCCCC4)c3)c2[C@H]1CCO` stands 4.95% (inactive); under `COC(=O)c1ccc(COC(=O)c2cnc(Cl)c(Cl)c2)cc1`, 1.15% (inactive). For `Cc1ccc(C)c(S(=O)(=O)N2CCN(c3ncnc4sccc34)CC2)c1`, the inhibition (viability loss, TRAIL sensitization) was 66.5% (active). Regarding `CC1CCN(C(=O)c2cccc(S(=O)(=O)N3CCCc4ccccc43)c2)CC1`, the inhibition (viability loss, TRAIL sensitization) is 9.56% (inactive).

Take `Cc1sc2ncnc(N3CCC(C(=O)Nc4ccc(F)cc4Cl)CC3)c2c1C`: the inhibition (viability loss, TRAIL sensitization) was 13.1% (inactive).

Take `CN(C(=O)CSc1cccc[n+]1[O-])C1CCCCC1`: the inhibition (viability loss, TRAIL sensitization) was 9.54% (inactive). Under `CC(C)CCN1CCN(Cc2cn[nH]c2C2CCCCC2)CC1CCO` (stereo unspecified) stands 5.07% (inactive). For `COC(=O)c1cccc(C(=O)N2CCCC(Nc3ccc4c(c3)OCCO4)C2)c1` (stereo unspecified) the value was -3.93% (inactive); for `COc1ccc2c(c1)CCCO[C@]21O[C@H](CCO)C[C@H](O)[C@H]1O`, 2.33% (inactive); for `COC(=O)c1sc(NC(=O)c2ccc(OC)cc2OC)nc1C`, 82.4% (active). For `Cc1ccccc1OCC(=O)Nc1nc(C)c(C(=O)N(C)C)s1` the value was 3.67% (inactive); for `CCc1ccc(S(=O)(=O)Nc2ccc(C)c(NS(C)(=O)=O)c2)cc1`, -5.21% (inactive); for `Cc1ccc(C(=O)NNC2=Nc3cc([N+](=O)[O-])ccc3OC2)cc1`, -18% (inactive). As to `COc1cccc2cc(/C(C)=N/NC(=O)c3ccco3)oc12`, the inhibition (viability loss, TRAIL sensitization) was 4.04% (inactive).

Turning to `COc1ccc(-c2cc3nc(NCCOc4ccccc4)ccn3n2)cc1`, the inhibition (viability loss, TRAIL sensitization) was 2.79% (inactive).

As to `CC[C@H]1CN2CCc3cc(OC)c(OC)cc3[C@@H]2C[C@@H]1C[C@H]1NCCc2cc(OC)c(OC)cc21`, the inhibition (viability loss, TRAIL sensitization) was 53.7% (active).

Regarding `COc1cc(SC)ccc1C(=O)Nc1cc(C)ccn1`, the inhibition (viability loss, TRAIL sensitization) is 67.3% (active).

As for `CCC(C)c1ccc(O)c(/C=N/O)c1` (stereo unspecified), the inhibition (viability loss, TRAIL sensitization) was 51% (active). Under `COc1ccc(N(C)S(=O)(=O)c2cccc3nsnc23)cc1` stands -0.348% (inactive).

For the compound `CCOC(=O)c1sc(NC(=O)CSc2nc(O)c(Cc3ccccc3)c(=O)[nH]2)nc1C`, the inhibition (viability loss, TRAIL sensitization) is -1.62% (inactive). For `CC(=O)c1nnn(-c2ccc(Cl)cc2C#N)c1C`, the inhibition (viability loss, TRAIL sensitization) is 2.75% (inactive).

On to `C[C@H](NC(=O)C1CC(=O)N(c2ccc3c(c2)OCCO3)C1)C(=O)N1CCC(C(=O)O)CC1` (stereo partly specified), for which the inhibition (viability loss, TRAIL sensitization) is -9.83% (inactive). For `O=C(CCl)N(Cc1cccc([N+](=O)[O-])c1)c1cccc(Cl)c1` the value was 92.3% (active); for `COc1cc(NC(=O)c2cncc(-c3ccc(C#N)cc3)c2)cc(C(=O)Nc2cccc(C(F)(F)F)c2)c1`, 33.4% (inactive) and 56.8% (active); for `Cc1ccc(/C=N/NC(=O)c2sccc2OCc2ccc(F)cc2)cc1`, 15.2% (inactive).

Take `Cc1csc(NC(=O)CSc2ccc(-c3ccc(F)cc3)nn2)n1`: the inhibition (viability loss, TRAIL sensitization) was -13.9% (inactive).

`COc1cccc(C(=O)NNC(=O)/C=C/c2ccccc2)c1`: the inhibition (viability loss, TRAIL sensitization) is -32% (inactive).

In the case of `O=C(c1cc2c(s1)CCC2)N1CCN(c2ccccc2)CC1`, the inhibition (viability loss, TRAIL sensitization) is -1.76% (inactive). Under `CC1CC(C)CN(CC(=O)N2c3ccccc3CCc3ccccc32)C1` (stereo unspecified) stands -22.2% (inactive).

For `COc1ccc(/C=N/NC(=O)C(C)N(c2ccc(OC)cc2)S(C)(=O)=O)cc1` (stereo unspecified), the inhibition (viability loss, TRAIL sensitization) was -5.4% (inactive). For `Cc1ccc(-c2cn3cc(C)ccc3n2)cc1` the value was 87.8% (active); for `CCc1ccc2oc(-c3ccc(N)cc3)nc2c1`, 74.9% (active). For the compound `O=C(CNS(=O)(=O)c1ccc(Br)s1)NCc1ccc2c(c1)OCO2`, the inhibition (viability loss, TRAIL sensitization) was 0.95% (inactive).

On to `O=C(Nc1nnc(Cc2ccc(Cl)cc2)s1)c1ccncc1`, for which the inhibition (viability loss, TRAIL sensitization) is -4.66% (inactive). For `O=C(C[C@H]1C/C=C\C[C@@H](NC(=O)OCC2c3ccccc3-c3ccccc32)C(=O)O[C@@H](c2ccccc2)CNC1=O)N[C@H](CO)Cc1ccccc1` the value was 73.9% (active). Under `CCCCCc1c(-c2cccc(Br)c2)ncn1CCc1ccccc1OC` stands 23.2% (inactive); under `CCCCC(=O)Nc1ccc2c(c1)C(=O)NC2=O`, 8.86% (inactive).

Regarding `O=C(CSC(=S)N1CCCCC1)c1c(F)cccc1F`, the inhibition (viability loss, TRAIL sensitization) was 3.44% (inactive).

For the compound `Cn1c(CC(=O)NNC(=O)c2ccccc2F)nc2ccccc21`, the inhibition (viability loss, TRAIL sensitization) is 11.4% (inactive).

On to `COC(=O)C[C@@H]1C=C[C@@H](NS(=O)(=O)c2cccc(OC)c2)[C@@H](CO)O1`, for which the inhibition (viability loss, TRAIL sensitization) is 4.54% (inactive). On to `CN1OC[C@@H]2CN(C(=O)c3ccc(-c4ccccc4)cc3)[C@H](c3ccc(-c4cccc(F)c4)cc3)C[C@@H]21`, for which the inhibition (viability loss, TRAIL sensitization) was -16.6% (inactive).

Consider `CCOC(=O)N1CCN(C(=O)C2CCN(S(C)(=O)=O)CC2)CC1`, for which the inhibition (viability loss, TRAIL sensitization) was 9.65% (inactive). As to `CCCn1c(C)cc(C(=O)COC(=O)c2c(C)nn(-c3ccccc3)c2C)c1C`, the inhibition (viability loss, TRAIL sensitization) was 1.44% (inactive). For `Cc1cccc(C(=O)OC(C)C(=O)NC2CCCc3ccccc32)c1O` (stereo unspecified), the inhibition (viability loss, TRAIL sensitization) is 12.2% (inactive). On to `C#Cc1cc(N2CCN(C(=O)c3ccoc3)CC2)n2nc(-c3cccc(Cl)c3)cc2n1`, for which the inhibition (viability loss, TRAIL sensitization) is 91.7% (active). Under `CCN(CC)CCN(C)C(c1ccnc2ccccc12)c1nnnn1-c1ccc2c(c1)OCCO2` (stereo unspecified) stands -12.3% (inactive); under `O=C(COc1ccc2c(C(F)(F)F)cc(=O)oc2c1)Nc1ccc2c(c1)OCCO2`, -2.58% (inactive).

On to `O=C(Nc1nnc(Cc2ccc(Cl)cc2)s1)c1cccnc1`, for which the inhibition (viability loss, TRAIL sensitization) is 2.47% (inactive).

Turning to `CCCCN1CC(N2CCN(Cc3cccc(C)c3)CC2)CS1(=O)=O` (stereo unspecified), the inhibition (viability loss, TRAIL sensitization) is 4.54% (inactive).

Turning to `O=C1NC[C@H](Cc2ccc(O)cc2)N(C[C@@H]2CCCN2C[C@H](Cc2ccccc2)N2C[C@H](Cc3ccccc3)N(CC3CCCCC3)C(=O)C2=O)C1=O`, the inhibition (viability loss, TRAIL sensitization) is -7.58% (inactive). For `CC(C)C(NC(=O)C1CCC(C(C)(C)C)CC1)C(=O)NCCCN1CCCCC1` (stereo unspecified) the value was 8.66% (inactive). Under `COC(=O)[C@@]1(Sc2ccc(C)cc2)CC(=O)N(c2cccc(SC)c2)[C@@H]1c1ccccc1` stands 24.6% (inactive); under `Cn1c(SCC(=O)Nc2ccc(Br)cc2F)nnc1-c1ccco1`, -0.204% (inactive).

For `C#CCNc1ccc(C(=O)OCC)cc1`, the inhibition (viability loss, TRAIL sensitization) was 3.56% (inactive). `Cc1nc(Cl)c2oc3ccccc3c2n1`: the inhibition (viability loss, TRAIL sensitization) is 69.6% (active). For `CC(=O)Nc1ccc(S(=O)(=O)NC(C)C(=O)OCCOc2ccc(F)cc2)cc1` (stereo unspecified) the value was -1.76% (inactive).

For `COc1cccc(NC(=O)CN(C)C(C)C(=O)Nc2ccc(C#N)cc2)c1` (stereo unspecified), the inhibition (viability loss, TRAIL sensitization) is -8.39% (inactive). Under `O=C(Nc1ccc(Cl)cc1)c1cccc(OC(=S)N2CCOCC2)c1` stands 12.3% (inactive).

Take `COc1ccc(/C=N/N=C/c2c[nH]c(=O)c(C#N)c2Nc2ccccc2)cc1`: the inhibition (viability loss, TRAIL sensitization) was 19.4% (inactive). For `CC(C#N)OC(=O)c1cccnc1SCC(=O)Nc1ccc2c(c1)OCO2` (stereo unspecified) the value was 4.56% (inactive).
